Reference: PubChem BioAssay (NCI)
“And” between values parts separate entries of the source, which are not always exact repeats. Equal entries are not always repeated. About 83,000 compounds went through this panel and 20% of them were active in at least one assay; those are over-represented in the sample as a whole.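 Single-concentration screen, 48 h exposure, 96-well plates. Endpoint: percent growth. Below 10 = active.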 The source made the active and inactive calls.

System: NCI-H322M lung
Assay: NCI-60 one-dose screen, 48 h (100 = growth as untreated, 0 = no growth, -100 = all killed)
Conditions: 1 µM

Row | Compound | growth
1 | CC/C(=C(\c1ccc(O)cc1)c1ccc(OCCN(C)C(=O)COCCNC(=O)Cc2ccc3c(c2)CN([C@@H]2CCC(=O)NC2=O)C3=O)cc1)c1ccccc1 | 77.5% (inactive)
2 | CC/C(=C(\c1ccc(O)cc1)c1ccc(OCCN(C)C(=O)CCOCCNC(=O)c2ccc3c(c2)CN([C@@H]2CCC(=O)NC2=O)C3=O)cc1)c1ccccc1 | 101% (inactive)
3 | CC/C(=C(/c1ccc(O)cc1)c1ccc(OCCN(C)C(=O)COCCOCCNC(=O)c2ccc3c(c2)CN([C@@H]2CCC(=O)NC2=O)C3=O)cc1)c1ccccc1 | 101% (inactive)
4 | CC/C(=C(/c1ccc(O)cc1)c1ccc(OCCN(C)C(=O)CCOCCNC(=O)Cc2ccc3c(c2)CN([C@@H]2CCC(=O)NC2=O)C3=O)cc1)c1ccccc1 | 88.1% (inactive)
5 | CC/C(=C(/c1ccc(O)cc1)c1ccc(OCCN(C)C(=O)COCCOCCNC(=O)Cc2ccc3c(c2)CN([C@@H]2CCC(=O)NC2=O)C3=O)cc1)c1ccccc1 | 93.9% (inactive)
6 | CC/C(=C(\c1ccc(O)cc1)c1ccc(OCCNC)cc1)c1ccccc1 | 100% (inactive)

Same assay, conditions: 10 µM

Row | Compound | growth
7 | CC/C(=C(\c1ccc(O)cc1)c1ccc(OCCN(C)C(=O)COCCNC(=O)Cc2ccc3c(c2)CN([C@@H]2CCC(=O)NC2=O)C3=O)cc1)c1ccccc1 | 37.9% (inactive)
8 | CC/C(=C(\c1ccc(O)cc1)c1ccc(OCCN(C)C(=O)CCOCCNC(=O)c2ccc3c(c2)CN([C@@H]2CCC(=O)NC2=O)C3=O)cc1)c1ccccc1 | 88.1% (inactive)
9 | CC/C(=C(/c1ccc(O)cc1)c1ccc(OCCN(C)C(=O)COCCOCCNC(=O)c2ccc3c(c2)CN([C@@H]2CCC(=O)NC2=O)C3=O)cc1)c1ccccc1 | 85.2% (inactive)
10 | CC/C(=C(/c1ccc(O)cc1)c1ccc(OCCN(C)C(=O)CCOCCNC(=O)Cc2ccc3c(c2)CN([C@@H]2CCC(=O)NC2=O)C3=O)cc1)c1ccccc1 | 67% (inactive)
11 | CC/C(=C(/c1ccc(O)cc1)c1ccc(OCCN(C)C(=O)COCCOCCNC(=O)Cc2ccc3c(c2)CN([C@@H]2CCC(=O)NC2=O)C3=O)cc1)c1ccccc1 | 64.1% (inactive)
12 | CC/C(=C(\c1ccc(O)cc1)c1ccc(OCCNC)cc1)c1ccccc1 | 102% (inactive)

Same assay, conditions: 10 µM unless noted

Row | Compound | growth
13 | CC1(C)CC(=O)C2=C(C1)OC(N)=C(c1nc3ccccc3[nH]1)C2c1ccc(Cl)cc1 (stereo not drawn) | 51.3% (inactive) and 101% (inactive)
14 | COc1cc(C=O)ccc1Oc1nc(Nc2ccc(F)cc2)nc(N(C)C)n1 | 96.5% (inactive) and 78.9% (inactive)
15 | CCC(=O)c1c2c(c3ccc4c5ccccc5ccc4n13)C(=O)c1ccccc1C2=O | 59.1% (inactive)
16 | CCCCNC(=S)Nc1ccc(OCc2nc3ccc(Cl)cc3[nH]2)cc1 | 57% (inactive)
17 | Nc1ccc(-c2ccc3ncnc(N4CCc5cc(F)c(Cl)cc54)c3c2)cn1 | -2.2% (active)
18 | N#CC1=C(c2cccs2)Nc2c(c(-c3ccccc3)nn2-c2ccccc2)C12C(=O)Nc1ccc(Cl)cc12 (stereo not drawn) | 47.1% (inactive)
19 | C=CCn1c(O)c(N=Nc2nc(-c3cc4ccccc4oc3=O)cs2)c2ccccc21 | 101% (inactive)
20 | Fc1ccccc1CNc1nc(SCCN2CCOCC2)nc2c1cnn2CC(Cl)c1ccc(Br)cc1 (stereo not drawn) | 75.2% (inactive)
21 | O=C(CSc1nnc(-c2ccc(-c3nc4ccc(Cl)cc4[nH]3)cc2)o1)Nc1ccccc1 | 37.6% (inactive)
22 | O=C(CSc1nnc(-c2ccc(-c3nc4ccc(Cl)cc4[nH]3)cc2)o1)Nc1ccc(Cl)cc1 | 32.9% (inactive)
23 | Nc1nc(-c2ccccc2)c(N=Nc2ccc(Cl)cc2Cl)s1 | 4.7% (active)
24 | COc1c(B(O)O)cccc1-c1nc2ccc3cn[nH]c3c2c2c1CCCC2 | 67.7% (inactive)
25 | Nc1nn2c(-c3cc4cc(Br)ccc4oc3=O)ccnc2c1N=Nc1ccccc1 | 8.62% (active)
26 | O=C1/C(=C/c2cnc(-c3ccccc3)s2)SC(=S)N1Cc1ccc2c(c1)OCO2 | 92.2% (inactive)
27 | O=C(c1ccc(O)cc1)C1[C@H](c2ccc(Cl)cc2)[C@@H](c2ccccc2)NC12C(=O)Nc1ccc(Br)cc12 (stereo partly drawn) | -4.19% (active)
28 | COC(=O)c1cc(C(=O)C(C)(C)C)n2c3ccccc3c3ccccc3c12 | 102% (inactive)

Row | Compound | growth
29 | COc1ccc2[nH]c(O)c(N=Nc3nc(-c4ccccc4)cs3)c2c1 | 26.5% (inactive)
30 | CC1CCc2c(sc3nc(SCC(=O)c4cccc([N+](=O)[O-])c4)n(-c4ccccc4)c(=O)c23)C1 (stereo not drawn) | 97.9% (inactive)
31 | C=CCSc1nnc(-c2ccc(-c3nc4ccc(Cl)cc4[nH]3)cc2)o1 | 86.7% (inactive)
32 | O=C(Nc1nc2ccccc2s1)Nc1ccccc1Cl | 94.3% (inactive)
33 | CC[C@@]12CC(C(=O)OC)=C3Nc4cc5c(cc4[C@@]34CCN(C[C@H]3O[C@H]31)[C@@H]24)[C@@H]1[C@H](O5)[C@@H](O)[C@@]2(CC)CC(C(=O)OC)=C3Nc4cc(O)ccc4[C@@]34CCN1[C@@H]24 | -43% (active)
34 | CCOc1ccccc1NC(=O)N/C(N)=N/c1nc2ccccc2s1 | 35.9% (inactive)
35 | COc1sc(/C=N/NC(=O)c2[nH]c3ccc(Br)cc3c2-c2ccccc2)cc1Cl | 13.3% (inactive)
36 | COc1cc(CNC(=O)C[C@H](C)CCC=C(C)C)ccc1OCc1cn(-c2ccccc2Cl)nn1 | 91.3% (inactive)
37 | COc1ccc(-c2cc(C(=O)OCc3ccc(Br)cc3)nn2-c2ccc(S(C)(=O)=O)cc2)cc1OC | 90.9% (inactive)
38 | N#CC1=C(c2ccco2)Nc2c(c(-c3ccccc3)nn2-c2ccccc2)C12C(=O)Nc1ccc(Br)cc12 (stereo not drawn) | 86.9% (inactive)
39 | N/C(=N\c1nc2ccc([N+](=O)[O-])cc2s1)NC(=O)Nc1ccccc1Cl | 61.7% (inactive)
40 | S=C(Nc1ccccc1)Nc1ccc(OCc2nc3ccc(Cl)cc3[nH]2)cc1 | 89.5% (inactive)
41 | COc1ccc(N=Nc2c(N)nn3c(N)c(C#N)c(-c4ccc(C)cc4)nc23)cc1 | 78.7% (inactive)
42 | O=C(NC(=S)N1CCN(c2ncnc3c2cnn3-c2ccccc2)CC1)c1ccc(F)cc1 | 75.8% (inactive)
43 | Cc1cccc(C)c1Nc1nnc(-c2c[nH]c3ccccc23)o1 | 98% (inactive)
